Screening data (PubChem BioAssay)
This is a sample that favours compounds with a hit; in the whole collection about 2.3% have one here.
M1 ag: human M1 muscarinic receptor agonists, primary screen, Fluo-8 calcium fluorescence, CHO-K1 cells, HTS; activation, % at 3 µM; Muscarinic acetylcholine receptor M1 (Homo sapiens), P11229; CHO-K1 hM1, agonist mode; 0% DMSO, 100% acetylcholine EC100; AID 588814, 2011; actives 0.33% (n = 360,000);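 active = activation above the run's mean compound activation plus 3 SD, cut at about 16% in these data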;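 also: peak over basal fluorescence ratio within a 140 s kinetic read after compound addition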
Target sequence (P11229 whole entry, looked up): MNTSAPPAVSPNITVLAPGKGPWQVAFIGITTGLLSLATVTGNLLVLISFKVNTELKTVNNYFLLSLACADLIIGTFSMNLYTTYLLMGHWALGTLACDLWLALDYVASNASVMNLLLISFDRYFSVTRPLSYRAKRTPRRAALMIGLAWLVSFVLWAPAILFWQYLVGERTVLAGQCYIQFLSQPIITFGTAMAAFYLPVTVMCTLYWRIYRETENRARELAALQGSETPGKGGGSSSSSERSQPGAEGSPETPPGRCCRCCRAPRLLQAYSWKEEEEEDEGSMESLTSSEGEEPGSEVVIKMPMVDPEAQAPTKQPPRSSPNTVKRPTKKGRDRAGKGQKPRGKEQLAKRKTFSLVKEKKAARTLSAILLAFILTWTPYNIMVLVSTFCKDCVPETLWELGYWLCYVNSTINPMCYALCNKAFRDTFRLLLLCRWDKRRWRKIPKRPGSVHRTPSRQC
CHO-K1 Ca antag: M1 antagonist counterscreen hit in parental CHO-K1 cells; inhibition, % at 3 µM; ATP-induced calcium, Fluo-8 fluorescence; actives 0.6% (n = 360,000);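 active = inhibition above a per-plate cutoff, the plate's mean sample inhibition plus 3 SD, cut at about 24% in these data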;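 also: 0% = DMSO plus EC80 ATP and 100% = DMSO alone without ATP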
M1 ag parental: counter-screen for M1 agonists: effect in parental CHO-K1 cells; activation, % at 3 µM; actives 0.48% (n = 360,000); AID 602248, 2012; Fluo-8 calcium fluorescence; scaled to maximal ATP response, vehicle zero; in the data active = activation above about 15%;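 also: untransfected CHO-K1 host cells lacking M1 receptor as counterscreen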
CHRM1 antagonist: human M1 muscarinic receptor antagonists, primary screen, CHO-K1 cells, Fluo-8 calcium fluorescence, 1536-well; Muscarinic acetylcholine receptor M1 (Homo sapiens), P11229; CHO-K1 hM1, ACh EC80 antagonist; inhibition, % at 3 µM; actives 1.3% (n = 360,000); AID 588852, 2011;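 active = percent inhibition above its own plate's cutoff, namely the mean of that plate's compound wells plus 3 SD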;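 also: peak over basal fluorescence ratio during 140 s after agonist addition; 0% = ACh EC80 plus DMSO and 100% = DMSO alone without agonist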
CHO-K1 Ca PAM: nonselective calcium activators in parental CHO-K1 cells, primary screen, counter-screen for M1 PAM project, cell-based, Fluo-8 calcium fluorescence, full deck, 1536-well. AID 602247, 2012. actives 0.02% (n = 360,000). ATP EC20; 0% at ATP EC20, 100% at ATP max. activation, % at 3 µM;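 active = activation above the run cutoff, the mean activation of all test compounds plus 3 SD, cut at about 40% in these data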;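 also: peak over basal fluorescence ratio in a 140 s read after ATP addition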
CHRM1 PAM: human M1 muscarinic receptor positive allosteric modulators, primary screen, CHO-K1 cells, Fluo-8 calcium fluorescence, 1536-well. CHO-K1 hM1, ACh EC20; 0% = ACh EC20, 100% = maximal ACh. activation, % at 3 µM. actives 0.088% (n = 360,000); in the data active = activation above about 19%, passing the limit was not always enough
Numbers without * were called inactive; . = not tested or not shown.

SMILES | M1 ag | CHO-K1 Ca antag | M1 ag parental | CHRM1 antagonist | CHO-K1 Ca PAM | CHRM1 PAM
O=C(c1cc(C2CC2)nn1-c1ccccc1)N1CCN(S(=O)(=O)c2ccc(F)cc2)CC1 | -8 | -11 | 1 | 10 | 16 | -21
CCCC(C(=O)NC1CCCC1)N(CC1CCCO1)C(=O)CNS(=O)(=O)c1ccccc1 (stereo not given) | -4 | -7 | 0 | -5 | -1 | 0
Cc1c(C(=O)NCc2cccc(C(F)(F)F)c2)sc(=O)n1Cc1cccc(F)c1 | -5 | 3 | 0 | 8 | -5 | -10
CCOC(=O)C1(Cc2cccc(OC)c2)CCCN(C(=O)c2cc(C)oc2C)C1 (stereo not given) | -3 | -11 | 2 | -7 | 18 | 6
CC(=O)NC1CCCc2c1cnn2-c1ccc(C(C)(C)C)cc1 (stereo not given) | -1 | -2 | 4 | -11 | 18 | 3
CN1C[C@@H]2C(c3ccccc3)C3(c4cccnc4)CC2(C3)[C@H]1c1ccccc1 (stereo not given in full) | -11 | -2 | 0 | 97* | 13 | -34
C=CCN(C(=O)CNC(=O)c1ccco1)C(C(=O)NC1CCCCC1)c1ccc(OC)cc1 (stereo not given) | -3 | -6 | 0 | 15 | 9 | -7
O=C(CCNC(=O)c1ccco1)NCCN1C(=O)S/C(=C\c2ccc(F)cc2)C1=O | -1 | 5 | 12 | -4 | 2 | 3
Cn1ncc(Cl)c(Oc2ccc(Cl)cc2)c1=O | -10 | -4 | 0 | 3 | 17 | -4
FC(F)(F)c1cccc(N2CCN(C(=S)NC3CCCC3)CC2)c1 | -3 | 2 | 3 | 33* | 3 | -12
O=S(=O)(c1ccc(Oc2ccc(S(=O)(=O)N(CCO)CCO)cc2)cc1)N(CCO)CCO | -5 | -2 | 0 | -6 | 17 | 12
c1cc(-c2ccc3nncn3c2)ccc1CN1CCOCC1 | 9 | -4 | 0 | -2 | -8 | 16
COc1cc(OC)cc(C(=O)NCC(=O)NC(C)CCc2ccccc2)c1 (stereo not given) | -2 | -3 | 1 | 0 | 5 | 3
CSc1ccc(CN2CCN(C3CCCC3)C(CCO)C2)cc1 (stereo not given) | -9 | -20 | 1 | 60* | 19 | -26
Cc1[nH]c2ccccc2c1C(C[N+](=O)[O-])c1cccc(O)c1 (stereo not given) | -1 | 6 | 7 | 37* | -1 | -13
CN(c1cccc(NC(=O)c2ccc(N(C)S(=O)(=O)c3ccccc3)cc2)c1)S(C)(=O)=O | -5 | 24* | 16* | 28* | -12 | -35
Cc1ccc(OCC(=O)Nc2ccc(N3CCN(C(=O)c4ccco4)CC3)cc2)cc1C | 2 | 10 | 15* | 20 | -10 | -11
Cc1cnc2ncc3sccc3c2c1 | -6 | -12 | 0 | -5 | 6 | 4
O=C(COC(=O)CCc1nc2ccccc2c(=O)[nH]1)Nc1ccccc1Cl | -4 | -8 | 2 | -8 | 17 | 4
CCc1nnc(N/N=C/c2cc(Br)c(O)cc2O)n1N | -1 | 7 | 1 | -18 | -1 | 16
O=C1CN(S(=O)(=O)c2cc(C(F)(F)F)ccc2Cl)CCN1 | 8 | -12 | 0 | 6 | 12 | 30*
CC(C)(C)NC(=O)NC(=O)COC(=O)c1ccc(OC(F)F)cc1 | -7 | 28* | 0 | 4 | -11 | -1
O=C(Nc1ccc2snnc2c1)Nc1cccc2ccccc12 | 17* | 29* | 8 | -9 | 4 | -7
O=C(COC(=O)/C=C/c1cccc(F)c1)Nc1ncccn1 | -3 | -17 | 1 | -14 | 20 | 24*
CC(C)C(=O)N1CCN(c2ccccc2NC(=O)c2ccc(C#N)cc2F)CC1 | -6 | -2 | 22* | 9 | 5 | 4
SMILES | M1 ag | CHO-K1 Ca antag | M1 ag parental | CHRM1 antagonist | CHO-K1 Ca PAM | CHRM1 PAM
COc1ccc(OC(F)(F)F)cc1CC1(C)C(=O)Nc2ccc(-c3ccsc3)cc21 (stereo not given) | -5 | -11 | 1 | 3 | 24 | 1
CN(C)S(=O)(=O)c1cccc(COC(=O)c2cnccn2)c1 | -7 | -14 | 1 | -23 | 17 | 15
Cc1ccc2c(c1)C(=O)C(=O)N2Cc1ccc(C(F)(F)F)cc1 | 23* | 5 | 7 | 8 | -12 | 4
Cc1nnc(SCC(=O)NCCC2=CCCCC2)[nH]c1=O | -1 | -16 | 1 | -2 | -6 | 0
O=S1(=O)CC(N2CC=CC2)CN1Cc1ccc(F)cc1 (stereo not given) | 8 | 29* | 0 | -1 | -9 | 17
O=C1CC2C(CCC23OCCO3)c2ccc3ccccc3c21 (stereo not given) | -6 | 0 | -1 | -9 | -1 | 4
CCCNC(=O)c1cc(C2CCCCN2C(=O)CCCc2ccccc2)on1 (stereo not given) | -6 | 25* | 1 | 10 | -24 | -10
CCCCCC[n+]1c(-c2ccc(Cl)cc2Cl)csc1Nc1ccccc1 | -3 | 6 | 0 | -7 | 9 | 1
COc1ccc(OC)c(-c2cc(C3CCN(c4cc(Cl)nc(N)n4)CC3)[nH]n2)c1 | -2 | 25* | 0 | 18 | -7 | -5
CCN(CC)CCOC(=O)C1(c2ccccc2)CCOCC1 | -7 | 10 | 0 | 8 | -7 | -23
N#CCCN1CCN(C(=S)c2ccc(-c3cc(Cl)ccc3Cl)o2)CC1 | -3 | -2 | 0 | 30* | 12 | -9
C[C@@H]1CC2=C(C(=O)OC(C)(C)O2)[C@H](c2ccc(Cl)cc2)O1 | . | -19 | 0 | . | 19 | .
CC(C)c1ccc(C2CC(=O)c3cnc(NC(=O)c4ccco4)nc3C2)cc1 (stereo not given) | -9 | -8 | 1 | 2 | 18 | -6
CC1CCCCN1S(=O)(=O)c1ccc(C(=O)N2CCOCC2)cc1 (stereo not given) | -4 | -11 | 0 | -10 | 3 | 7
Cc1ccc2nc(-c3ccccc3)cc(C(=O)NCCCn3ccnc3)c2c1 | -5 | 1 | 3 | -5 | 10 | 6
O=C(Cc1ccccc1)Nc1nc(-c2ccc(F)c(F)c2)cs1 | -8 | 5 | 7 | 37* | -3 | -30
CCOC(=O)c1[nH]c2ccc(C(=O)OC)cc2c1C(=O)OCC | -14 | 25* | -1 | 2 | -13 | -6
COCc1ccc(C(=O)N(C)CC2CCCN(CCc3ccc(OC)cc3)C2)o1 (stereo not given) | -5 | -12 | 0 | 52* | -4 | -22
